Screens from PubChem.
This is a sample that favours compounds with a hit; in the whole collection about 0.5% have one here.
PTHR1 ag – qHTS for PTHR1 Agonists: Primary Screen. Parathyroid hormone/parathyroid hormone-related peptide receptor (Homo sapiens), Q03431. HEK293 GP2 PTHR1 cells, GloSensor cAMP luminescence, 1 h. Potency, µM (highest dose often 115 µM), without a hit: at the highest dose activation, hits mostly activators. hit rate 0.075% among 410,000. AID 743266, 2014; further: potency means the concentration at half of the fitted maximal effect; nearly all actives have a fitted effect of over 55% in size
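HEK-293-derived GP2 cells expressing PTHR1 and a GloSensor cAMP reporter, 3,000/well, plated overnight, given luciferin plus IBMX (each 0.5 mM as added) for 1 h at 37 °C, then compound for 1 h at 37 °C. Luminescence was read after 15 min at room temperature.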
EPAC1 ag – qHTS for Agonist of cAMP-regulated guanine nucleotide exchange factor 3 (EPAC1): primary screen; AID 720707, 2013; Potency, µM (top dose mostly 154 µM), inactives show at the top dose activation, hits mostly activators; EPAC1 agonist qHTS, biochemical assay; response scale: 100% = response to 6.5 mM cAMP; hit rate 0.073% among 360,000; Rap guanine nucleotide exchange factor 3 (Homo sapiens), O95398; further: potency means the concentration at half of the fitted maximal effect; nearly all actives have a fitted effect of over 60% in size
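Nucleotide exchange assay: 100 nM EPAC1 with 250 nM Rap1B loaded with BODIPY-GDP and 50 uM GDP, room temperature. Fluorescence (480/540 nm) read every 5 min for 30 min; signal change normalized to 6.5 mM cAMP as full agonist.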
EPAC2 antag – qHTS for Antagonist of cAMP-regulated guanine nucleotide exchange factor 2 (EPAC2): primary screen. Rap guanine nucleotide exchange factor 4 (Homo sapiens), Q8WZA2. EPAC2 GEF exchange of Rap1B-BODIPY-GDP, fluorescence. Potency, µM (highest dose often 114 µM), inactives show at the top dose activity, negative = inhibition, most hits filed as inhibitors. hit rate 0.18% among 360,000. AID 720708, 2013; further: potency means the concentration at half of the fitted maximal effect; on the % scale 0 is the no-effect control and ±100 the full control effect; nearly all actives have a fitted effect of over 45% in size
Target sequence (Q8WZA2 whole entry, looked up): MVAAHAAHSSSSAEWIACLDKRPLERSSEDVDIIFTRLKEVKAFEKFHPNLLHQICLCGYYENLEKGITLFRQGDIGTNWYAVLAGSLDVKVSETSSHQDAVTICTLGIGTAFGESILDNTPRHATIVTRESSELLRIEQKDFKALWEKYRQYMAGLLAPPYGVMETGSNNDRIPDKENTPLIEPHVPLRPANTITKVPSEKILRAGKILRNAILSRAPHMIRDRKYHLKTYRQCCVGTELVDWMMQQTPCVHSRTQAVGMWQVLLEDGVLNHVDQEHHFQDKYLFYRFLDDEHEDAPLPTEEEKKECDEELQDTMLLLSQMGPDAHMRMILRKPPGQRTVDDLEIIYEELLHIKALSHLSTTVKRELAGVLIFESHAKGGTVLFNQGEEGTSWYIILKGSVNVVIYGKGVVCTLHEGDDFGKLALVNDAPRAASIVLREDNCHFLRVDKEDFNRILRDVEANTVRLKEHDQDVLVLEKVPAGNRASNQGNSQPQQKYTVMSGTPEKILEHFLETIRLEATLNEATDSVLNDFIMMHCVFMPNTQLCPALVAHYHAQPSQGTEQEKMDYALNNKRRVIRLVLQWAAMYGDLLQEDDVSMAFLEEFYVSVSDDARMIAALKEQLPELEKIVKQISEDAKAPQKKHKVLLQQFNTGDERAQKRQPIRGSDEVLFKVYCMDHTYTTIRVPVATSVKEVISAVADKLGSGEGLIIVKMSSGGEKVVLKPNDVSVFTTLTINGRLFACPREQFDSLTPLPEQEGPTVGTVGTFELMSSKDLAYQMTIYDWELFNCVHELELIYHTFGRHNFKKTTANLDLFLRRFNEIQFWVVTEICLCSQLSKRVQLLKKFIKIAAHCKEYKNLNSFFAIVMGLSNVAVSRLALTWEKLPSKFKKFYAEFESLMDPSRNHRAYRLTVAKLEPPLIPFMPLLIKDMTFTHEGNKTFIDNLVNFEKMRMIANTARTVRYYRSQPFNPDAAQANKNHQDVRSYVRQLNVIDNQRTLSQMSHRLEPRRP
EPAC2 agonist – qHTS for Agonist of cAMP-regulated guanine nucleotide exchange factor 4 (EPAC2): primary screen | Rap guanine nucleotide exchange factor 4 (Homo sapiens), Q8WZA2 | EPAC2 activation, biochemical qHTS; response scale: 100% = 6.5 mM cAMP response | Potency, µM (series often up to 154 µM), inactives show at the top dose activation, usual class: activators | hit rate 0.079% among 360,000; further: potency means the concentration at half of the fitted maximal effect; nearly all actives have a fitted effect of over 50% in size
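qHTS, titration series. 100 nM EPAC2 / 250 nM Rap1B-BODIPY-GDP / 50 uM GDP; RT; ex 480/em 540 nm, 5-min reads to 30 min. Norm. to 6.5 mM cAMP = activation.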
TSHR antagonist – Antagonists of the Thyroid Stimulating Hormone Receptor: HTS campaign. Thyrotropin receptor (Homo sapiens), P16473. TSHR-expressing cells, TSH-stimulated cAMP HTRF, 2 h; stronger effect = lower value. activity change, negative = inhibition, % at 11.5 µM. hit rate 0.2% among 330,000;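 active means activity change below a set negative limit, meaning inhibition stronger than a set level, cut at about -70% in these data; inconclusive means activity change between two set negative limits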; further: on the % scale 0 is the no-effect control and ±100 the full control effect
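Cell-based HTRF cAMP assay; TSHR cells + compound, TSH EC80 (4nM final), 2 h, 37 deg C. Lysis with anti-cAMP cryptate and cAMP-d2, 30 min RT, read 665/620 nm.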
EPAC1 antagonist – qHTS for Antagonist of cAMP-regulated guanine nucleotide exchange factor 3 (EPAC1): primary screen | AID 720709, 2013 | hit rate 0.14% among 360,000 | EPAC1 GEF assay, Rap1b-BODIPY-GDP exchange fluorescence | Potency, µM (top dose mostly 115 µM), for the others: top-dose activity change, negative = inhibition, most hits filed as inhibitors;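 further: potency means the concentration at half of the fitted maximal effect; plate controls were vehicle for no effect and positive control for full effect; nearly all actives have a fitted effect of over 50% in size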
An asterisk follows results filed as active; i = inactive; ? = inconclusive; / = no result shown; [ ] = another dose, or the depositor's remark. Unless noted, the call rests on the fitted dose curve; in most records, active means well fitted curve in the direction sought with a large enough effect; inconclusive means small, poorly fitted or top-dose-only effect, or another doubt; inactive means no such curve, though single readings can be large; an effect the other way counts as inactive or inconclusive.

SMILES | PTHR1 ag | EPAC1 ag | EPAC2 antag | EPAC2 agonist | TSHR antagonist | EPAC1 antagonist
COc1ccc(C(C)=NNc2ccc([N+](=O)[O-])cc2S(=O)(=O)Nc2ccccc2C(=O)O)c(OC)c1 | -16.6% | 7.5% | ? | -1.3% | -25.0 | -27.9%
CC1CCCC(NC(=O)COC(=O)c2cc(S(=O)(=O)N3CCOCC3)ccc2F)C1C (stereo not drawn) | -14.4% | -6.0% | -3.4% | -4.5% | -3.3 | -17.0%
CCOC(=O)c1cccc(NS(=O)(=O)c2ccc3[nH]c4c(c3c2)CCCC4)c1 | i | / | / | / | / | /
Cc1c(CC(=O)NCc2ccccc2Cl)c(=O)oc2cc(O)ccc12 | i | / | / | / | / | /
CCN1CCN(C2=CC3=CC(=C(C#N)C#N)CCC3CC2)CC1 (stereo not drawn) | -54.0% | 50.1µM* | 433.9% | 25.1µM* | -22.4 | 455.3%
CN(C(=O)CN1C(=O)/C(=C/c2ccccc2Cl)SC1=S)C1CCS(=O)(=O)C1 (stereo not drawn) | -66.1% | -2.0% | 2.2% | 2.7% | -126.4* | 9.7%
CCN(CC)c1ccc2cc(S(=O)(=O)c3ccc(Cl)cc3)c(=O)oc2c1 | -3.5% | 89.1µM* | 254.4% | -321.7% | -5.4 | 125.8%
CC1=NN(c2cccc(C(=O)O)c2)C(=O)/C1=C\C=C/c1ccccc1 | -40.0% | -3.1% | 15.8µM* | 0.4% | -44.3 | -6.0%
CC(C)CC1NC(=O)c2ccccc2-n2c1nc1ccc(Cl)cc1c2=O (stereo not drawn) | / | / | / | / | 7.5 | /
O=C(CC(c1ccccc1)c1ccccc1)Nc1ccc(Cl)cn1 | -7.4%[57.5 µM] | 15.6% | -15.0% | 6.31µM* | -9.5 | -8.9%
COCCNC(=O)C(OC(=O)c1nsc(Cl)c1Cl)C(C)C (stereo not drawn) | -1.5% | -4.1% | 5.3% | 5.4% | 30.2 | -4.4%
CC(=O)Nc1ccc(C=NNc2ccc([N+](=O)[O-])cc2S(=O)(=O)Nc2ccccc2C(=O)O)cc1 | -13.3% | -2.0% | ? | 0.1% | -4.4 | ?
CC(=O)c1ccc(NC(=O)CSc2nnc(-c3ccco3)c(-c3ccco3)n2)cc1 | -2.4% | 2.0% | 8.2% | 5.1% | -10.6 | 50.1µM*
Cc1cc2c(=Cc3ccc(N(C)C)cc3)c3ccccc3n2[n+]1C | i | -1.9% | -27.7% | -3.2% | / | -18.6%
COc1ccc(C(=O)N2CCN(Cc3cc(=O)n4nc(-c5ccccc5C)sc4n3)CC2)cc1OC | 13.8% | / | / | / | / | /
Cc1ccc(F)c(S(=O)(=O)NC(=O)C2(C)CCN2C(=O)C2(c3ccc(Cl)cc3)CC2)c1 (stereo not drawn) | -35.6% | -10.5% | ? | -10.5% | / | -20.4%
CC(CC(=O)Nc1ccc(Cl)c(S(=O)(=O)N2CCOCC2)c1)c1ccccc1 (stereo not drawn) | -27.8% | 22.4µM* | 1.1% | 1.4% | -39.8 | -23.5%
CSc1cccc(NC(=O)CNC(=O)C2CCCCC2)c1 | -6.2% | 6.5% | 13.9% | 10.8% | -0.9 | -8.1%
CC(C)C(OC(=O)c1nsc(Cl)c1Cl)C(=O)NCC1CCCO1 (stereo not drawn) | 50.1µM* | -14.5% | 13.4% | 3.7% | 49.8 | -14.6%
C=CCOc1ccccc1CN(C(=O)CCl)c1ccc2c(c1)OCO2 | -19.7% | -13.7% | 12.6µM* | 10.5% | -12.5 | -19.1%
CC(=O)NN1C(=O)/C(=C2/Sc3ccc(Cl)cc3N2C)SC1=S | -9.0% | -6.9% | 16.7% | 3.2% | -9.2 | 0.5%
O=C(CCN1CCN(c2ccccc2)CC1)N/N=C/c1ccc(O)c(O)c1O | 20.6% | 6.3% | 1.3% | 5.1% | -4.7 | 79.4µM*
COc1ccc(NC(=O)COC(=O)CCC(=O)c2cccs2)cc1OC | i | -12.2% | 5.1% | -4.5% | 10.4 | 7.5%
CCOc1cc(/C=N/Nc2ccc(S(=O)(=O)Nc3ccccc3C(=O)O)cc2[N+](=O)[O-])cc(Cl)c1O | i | -2.6% | 4.4% | 3.5% | / | 50.1µM*
CC(=O)C[C@H]1SC[C@@H](C(C)C)N1S(=O)(=O)c1ccc(C)cc1 | i | 4.0% | 39.8µM* | 6.1% | / | -19.3%
SMILES | PTHR1 ag | EPAC1 ag | EPAC2 antag | EPAC2 agonist | TSHR antagonist | EPAC1 antagonist
CC1=NN(c2ccc(C)cc2)C(=O)/C1=C\C=C\c1ccccc1 | -30.9% | 4.0% | 2.6% | -7.0% | 18.7 | 0.6%
COc1ccc(-c2nc3c(c(SC)n2)Cc2c(CO)cnc(C)c2O3)cc1 | -6.1% | / | / | / | / | /
CCc1ccc(NC(=O)C2CCCN(S(=O)(=O)c3cccc4cccnc34)C2)cc1 (stereo not drawn) | -33.8% | / | / | / | / | /
CCOc1ccc(C=NNc2ccc(S(=O)(=O)Nc3ccccc3C(=O)O)cc2[N+](=O)[O-])cc1OC | -1.5% | 5.5% | -13.4% | -4.8% | -9.7 | -12.7%
Cc1ccc(C(=O)Nc2nc(-c3ccc(F)cc3)cs2)o1 | -40.9% | 5.4% | -16.2% | 6.5% | -120.8* | -17.1%
COc1ccc(/C=N/NC(=O)CCN2CCN(c3ccccc3)CC2)c(OC)c1OC | i | -2.2% | 7.8% | 0.3% | -8.3 | 1.6%
CN(C)c1cc(Cl)c2nonc2c1N | i | 9.9% | -1.3% | 2.0% | 2.0 | 50.1µM*
O=C(Nc1ccccc1N1CCOCC1)c1ccc(S(=O)(=O)NCc2ccco2)cc1 | i | 10.4% | -0.1% | 13.9% | -76.8* | 8.4%
CS(=O)(=O)c1ncc(Cl)c(C(=O)Nc2ccc(OC(F)F)cc2)n1 | -65.0% | 11.4% | -19.6% | 3.3% | -73.6* | -13.1%
CC(=O)Nc1ccc(C=NNc2ccc(S(=O)(=O)Nc3ccccc3C(=O)O)cc2[N+](=O)[O-])cc1 | -30.8% | 1.1% | 50.1µM* | 3.7% | -21.5 | 79.4µM*
